According to PubChem BioAssay (NCATS):
A number with no mark means an inactive call. Results filed as inconclusive are left out. A call without a number means that no potency is given here. Activity calls are given as the source filed them. Calls come from the whole dose curve; as a rule, active = well fitted curve in the direction sought with a large enough effect; inconclusive = small, poorly fitted or top-dose-only effect, or another doubt; inactive = no such curve, though single readings can be large; an effect the other way counts as inactive or inconclusive.

Experiments:
[1] = molecular target: Metallo-beta-lactamase type 2 (Klebsiella pneumoniae) (UniProt C7C422); test: qHTS to identify inhibitors of the New Delhi Metallo-beta-lactamase (NDM): assay validation screen against the NCATS LOPAC Collection (AID 1794843);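 note: nitrocefin turnover by NDM-1 measured as 485 nm absorbance at plateau; series mostly up to about 38 µM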
In short: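 Enzyme 2 nM final, 50 mM HEPES pH 7.0, 1 uM ZnSO4, 0.01% Tween20; cpds in DMSO, preincub w/ enzyme; + nitrocefin (50 uM stock); A485 at plateau; no-enzyme column as blank.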

[2] = molecular target: Glutathione peroxidase 1 (Homo sapiens) (UniProt P07203); test: Primary qHTS Assay for Inhibitors of Recombinant Selenoprotein Glutathione Peroxidase 1 (GPX1) (AID 1845191); note: nearly all actives have a fitted effect of over 65% in size; note: potency is the fitted concentration of half-maximal effect
In short: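 Recombinant GPX1 (10 nM final) was preincubated with compound for 30 min at room temperature, then reacted with 1 mM GSH, 0.5 mM CHP, 0.5 mM NADPH and 100 nM glutathione reductase; NADPH fluorescence (340/450 nm) was read at 0 and 15 min.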

[3] = molecular target: Phospholipid hydroperoxide glutathione peroxidase GPX4 (Homo sapiens) (UniProt P36969); test: Primary qHTS Assay for Inhibitors of Recombinant Selenoprotein Glutathione Peroxidase 4 (GPX4) (AID 1845192); note: nearly all actives have a fitted effect of over 65% in size
In short: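 GR-coupled readout: 100 nM GR, 1 mM GSH, 0.5 mM NADPH; NADPH fluorescence (ex 340/em 450 nm) read at t=0 and after 15 min RT. GPX4 200 nM, preincubated 30 min with compound; substrate 0.5 mM CHP.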

[4] = HepG2 viability counterscreen (readout 2: ATP content) against the NCATS DSHEA and TCM libraries (AID 1794840)
In short: (§1)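 HepG2 cells, 1,000/well, attached ~4 h, then exposed ~24 h at 37C to substances. Protease activity read by fluorescence of 25 uM GF-AFC (Ex/Em 380/510 nm) after 30 min; ATP then by CellTiter-Glo luminescence.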

[5] = HepG2 viability counterscreen (readout 1: protease activity) against the NCATS DSHEA and TCM libraries (AID 1794841);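 note: cells exposed to compounds for about 24 h before the protease read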
In short: as §1

[6] = molecular target: Cytochrome P450 3A4 (Homo sapiens) (UniProt P08684); test: qHTS for inhibitors of CYP3A4 against the NCATS DSHEA and TCM libraries (AID 1919971);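 note: inhibition lowers luminescence from luciferin made by CYP3A4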
In short: (§2)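 Read-out is luminescence after P450-Glo detection (30 min, RT). Before that: 15 min compound–enzyme preincubation, then 30-45 min reaction with 1x NADPH regeneration solution, substrate concentration isoform-specific.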

[7] = molecular target: Cytochrome P450 2D6 (Homo sapiens) (UniProt P10635); test: qHTS for inhibitors of CYP2D6 against the NCATS DSHEA and TCM libraries (AID 1919972)
In short: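 Luminescent P450-Glo read-out of CYP2D6 turnover of a luciferin substrate after NADPH-driven reaction of 30-45 min at room temperature. Compounds were first preincubated 15 min with enzyme at titrated concentrations; quinidine was the intraplate control.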

[8] = molecular target: Cytochrome P450 2C9 (Homo sapiens) (UniProt P11712); test: qHTS for inhibitors of CYP2C9 against the NCATS DSHEA and TCM libraries (AID 1919973);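 note: luminogenic pro-luciferin CYP2C9 substrate turned into luciferin with NADPH regeneration; series mostly up to about 34 µM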
In short: as §2

[9] = molecular target: Cytochrome P450 2C19 (Homo sapiens) (UniProt P33261); test: qHTS for inhibitors of CYP2C19 against the NCATS DSHEA and TCM libraries (AID 1919974);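 note: luminescence from luciferin released by CYP2C19 oxidation of a pro-luciferin substrate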
In short: as §2

[10] = KB-3-1 P-gp reporter qHTS against the NCATS DSHEA and TCM libraries (AID 1919975)
In short: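 Parental KB-3-1 cells, 500 cells/well, in DMEM with 10% FBS, exposed 72 h at 37 C to compounds in concentration-response. Viability read by CellTiter-Glo luminescence after 30 min at room temperature.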

[11] = molecular target: Cytochrome P450 1A2 (Homo sapiens) (UniProt P05177); test: qHTS for inhibitors of CYPIA2 against the NCATS DSHEA and TCM libraries (AID 1919976);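 note: light from luciferin formed by CYP1A2 from a pro-luciferin substrate; series mostly up to about 37 µM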
In short: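 CYP1A2 + luciferin substrate, 100 mM KPO4-type buffer; cmpd 15 min RT; 1x NADPH regen, 30-45 min RT dark; detection reagent 30 min RT; luminescence. Minus-enzyme wells as background; furafylline intraplate control.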

[12] = qHTS Counterscreen for compound interference against the NCATS DSHEA and TCM libraries (AID 1919978); conditions: firefly luciferase detection reagent interference, luminescence;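 note: compounds preincubated with 1 µM D-luciferin or buffer before detection reagent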
In short: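 Firefly luciferase detection reagent was added after compounds (19.5 nM–39.8 uM final) had been incubated 15 min at room temperature with 1 uM D-luciferin or with 100 mM phosphate buffer alone. Luminescence was read after 30 min at room temperature.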

[13] = Dual reporter qHTS for agonist of Pregnane X Receptor (hPXR) against the NCATS DSHEA and TCM libraries: Fluorescence readout (AID 1920058)
In short: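 HepG2 hPXR-Luc, 2000 cells/well, 5 h attach; cpds ~24 h, 37 °C/5% CO2; CellTiter-Fluor 1 h; fluor. Ex/Em 405/540 nm = viability.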

[14] = molecular target: Nuclear receptor subfamily 1 group I member 2 (Homo sapiens) (UniProt O75469); test: Dual reporter qHTS for agonist of Pregnane X Receptor (hPXR) against the NCATS DSHEA and TCM libraries: Luminescence readout (AID 1920059)
In short: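 hPXR-LucHepG2 cells in phenol red-free DMEM with 5% charcoal-stripped FBS, 2000 cells/well, attached 5 h, then exposed 24 h at 37C to compounds; rifampicin as positive agonist control (2.8 nM–92 uM). Luciferase luminescence read.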

[15] = Viability counterscreen for agonist of constitutive androstane receptor (CAR) against the NCATS DSHEA and TCM libraries (AID 1794838);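 note: HepG2 cells with CYP2B6 reporter and hCAR plus 0.75 µM PK11195 antagonist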
In short: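 HepG2-CYP2B6-hCAR cells (2,500/well) treated 24 h at 37C with compounds plus 0.75 uM PK11195; viability read by CellTiter-Fluor fluorescence, Ex/Em 405/540 nm.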

[16] = molecular target: Nuclear receptor subfamily 1 group I member 3 (Homo sapiens) (UniProt Q14994); test: Primary qHTS for agonist of constitutive androstane receptor (CAR) against the NCATS DSHEA and TCM libraries (AID 1794839);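 note: HepG2 cells expressing human CAR with a CYP2B6 reporter plus PK11195 antagonist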
In short: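 HepG2-CYP2B6-hCAR cells, 2,500/well, attached 5 h, then dosed with 0.75 µM PK11195 (final) for 24 h at 37 °C. Luciferase luminescence read (ONE-Glo); CellTiter-Fluor viability (Ex/Em 405/540 nm) in same wells; CITCO positive control.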

Sequence of Phospholipid hydroperoxide glutathione peroxidase GPX4 (Homo sapiens) (P36969 whole entry, looked up): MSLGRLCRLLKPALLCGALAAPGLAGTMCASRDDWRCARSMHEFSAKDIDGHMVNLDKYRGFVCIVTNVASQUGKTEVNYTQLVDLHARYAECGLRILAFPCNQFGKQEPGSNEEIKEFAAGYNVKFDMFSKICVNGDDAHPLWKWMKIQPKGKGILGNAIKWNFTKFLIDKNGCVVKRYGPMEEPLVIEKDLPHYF
Sequence of Glutathione peroxidase 1 (Homo sapiens) (P07203 whole entry, looked up): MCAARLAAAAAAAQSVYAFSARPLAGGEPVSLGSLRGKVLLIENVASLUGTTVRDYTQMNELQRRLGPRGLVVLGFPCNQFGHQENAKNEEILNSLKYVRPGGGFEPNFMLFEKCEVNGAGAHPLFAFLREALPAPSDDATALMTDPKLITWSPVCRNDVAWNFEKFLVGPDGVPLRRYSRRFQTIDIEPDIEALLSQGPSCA
Sequence of Metallo-beta-lactamase type 2 (Klebsiella pneumoniae) (C7C422 whole entry, looked up): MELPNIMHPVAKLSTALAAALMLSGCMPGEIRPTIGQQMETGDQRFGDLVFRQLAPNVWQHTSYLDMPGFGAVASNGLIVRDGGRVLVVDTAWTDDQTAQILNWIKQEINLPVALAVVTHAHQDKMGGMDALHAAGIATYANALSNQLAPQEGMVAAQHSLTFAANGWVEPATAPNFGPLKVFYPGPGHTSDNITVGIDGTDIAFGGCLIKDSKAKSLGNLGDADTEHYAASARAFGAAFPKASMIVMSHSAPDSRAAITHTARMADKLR
Sequence of Cytochrome P450 3A4 (Homo sapiens) (P08684 whole entry, looked up, canonical isoform): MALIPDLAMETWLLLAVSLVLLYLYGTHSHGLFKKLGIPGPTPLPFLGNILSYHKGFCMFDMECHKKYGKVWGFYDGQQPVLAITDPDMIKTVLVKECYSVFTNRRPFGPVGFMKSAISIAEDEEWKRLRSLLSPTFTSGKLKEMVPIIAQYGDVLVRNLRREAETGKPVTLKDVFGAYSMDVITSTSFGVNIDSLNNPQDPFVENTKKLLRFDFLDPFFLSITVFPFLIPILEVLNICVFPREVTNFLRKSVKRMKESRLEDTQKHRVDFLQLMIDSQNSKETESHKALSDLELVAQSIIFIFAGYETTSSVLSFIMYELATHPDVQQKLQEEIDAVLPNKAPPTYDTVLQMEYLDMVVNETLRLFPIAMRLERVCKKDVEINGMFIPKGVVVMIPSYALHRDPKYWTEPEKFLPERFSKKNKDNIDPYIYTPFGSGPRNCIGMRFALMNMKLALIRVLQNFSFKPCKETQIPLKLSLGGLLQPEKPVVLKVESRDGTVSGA
Sequence of Nuclear receptor subfamily 1 group I member 2 (Homo sapiens) (O75469 whole entry, looked up): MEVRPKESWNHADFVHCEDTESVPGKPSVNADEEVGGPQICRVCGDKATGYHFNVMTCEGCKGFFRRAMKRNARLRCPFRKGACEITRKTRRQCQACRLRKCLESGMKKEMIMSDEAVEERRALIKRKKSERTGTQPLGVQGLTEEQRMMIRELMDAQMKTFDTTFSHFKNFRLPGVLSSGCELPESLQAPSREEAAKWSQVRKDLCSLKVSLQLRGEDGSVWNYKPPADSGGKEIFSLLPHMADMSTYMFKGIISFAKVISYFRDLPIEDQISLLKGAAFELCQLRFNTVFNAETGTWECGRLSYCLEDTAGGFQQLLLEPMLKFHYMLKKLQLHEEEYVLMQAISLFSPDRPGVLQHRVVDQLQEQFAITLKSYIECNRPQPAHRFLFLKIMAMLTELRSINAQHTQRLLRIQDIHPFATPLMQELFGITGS
Sequence of Cytochrome P450 2D6 (Homo sapiens) (P10635 whole entry, looked up): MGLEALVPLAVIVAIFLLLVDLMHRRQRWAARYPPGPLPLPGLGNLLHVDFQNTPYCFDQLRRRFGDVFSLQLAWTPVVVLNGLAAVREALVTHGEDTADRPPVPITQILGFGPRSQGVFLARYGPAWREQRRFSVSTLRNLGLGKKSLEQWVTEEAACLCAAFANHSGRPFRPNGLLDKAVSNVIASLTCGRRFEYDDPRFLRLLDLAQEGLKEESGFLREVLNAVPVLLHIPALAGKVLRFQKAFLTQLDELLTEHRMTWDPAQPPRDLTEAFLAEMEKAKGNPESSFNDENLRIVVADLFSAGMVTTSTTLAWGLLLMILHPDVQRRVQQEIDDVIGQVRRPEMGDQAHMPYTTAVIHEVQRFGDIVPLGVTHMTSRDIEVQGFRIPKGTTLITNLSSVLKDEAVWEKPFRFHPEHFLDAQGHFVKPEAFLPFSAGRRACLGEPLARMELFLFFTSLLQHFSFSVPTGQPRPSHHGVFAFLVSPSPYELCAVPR
Sequence of Cytochrome P450 2C19 (Homo sapiens) (P33261 whole entry, looked up): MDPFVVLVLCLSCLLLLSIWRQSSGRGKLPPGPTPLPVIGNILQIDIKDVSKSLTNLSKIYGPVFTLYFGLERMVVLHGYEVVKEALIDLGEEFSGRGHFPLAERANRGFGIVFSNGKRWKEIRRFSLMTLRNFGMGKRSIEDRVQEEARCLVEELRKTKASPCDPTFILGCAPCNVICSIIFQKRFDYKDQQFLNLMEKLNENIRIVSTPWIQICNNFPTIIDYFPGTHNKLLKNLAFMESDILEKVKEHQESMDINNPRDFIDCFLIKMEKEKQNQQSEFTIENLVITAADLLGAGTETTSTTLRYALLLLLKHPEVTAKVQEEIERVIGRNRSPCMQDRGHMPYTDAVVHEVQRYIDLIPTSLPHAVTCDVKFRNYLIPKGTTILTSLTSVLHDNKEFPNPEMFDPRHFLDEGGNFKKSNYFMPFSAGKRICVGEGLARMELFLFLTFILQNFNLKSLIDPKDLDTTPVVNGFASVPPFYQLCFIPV
Sequence of Cytochrome P450 1A2 (Homo sapiens) (P05177 whole entry, looked up): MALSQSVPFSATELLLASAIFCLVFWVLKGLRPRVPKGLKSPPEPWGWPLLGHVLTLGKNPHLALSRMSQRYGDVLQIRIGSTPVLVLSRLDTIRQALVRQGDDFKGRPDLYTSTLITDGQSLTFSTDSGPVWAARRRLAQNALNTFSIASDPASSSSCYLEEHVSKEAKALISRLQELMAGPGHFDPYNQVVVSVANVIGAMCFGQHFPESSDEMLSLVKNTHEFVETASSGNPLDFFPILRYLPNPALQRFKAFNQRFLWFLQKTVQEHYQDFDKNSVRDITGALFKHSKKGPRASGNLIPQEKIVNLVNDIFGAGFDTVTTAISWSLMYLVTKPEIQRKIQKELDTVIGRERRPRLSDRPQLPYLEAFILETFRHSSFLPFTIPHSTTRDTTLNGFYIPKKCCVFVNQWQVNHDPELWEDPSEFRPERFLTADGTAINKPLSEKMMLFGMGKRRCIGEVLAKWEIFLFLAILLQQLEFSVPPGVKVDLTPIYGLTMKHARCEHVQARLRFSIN
Sequence of Cytochrome P450 2C9 (Homo sapiens) (P11712 whole entry, looked up): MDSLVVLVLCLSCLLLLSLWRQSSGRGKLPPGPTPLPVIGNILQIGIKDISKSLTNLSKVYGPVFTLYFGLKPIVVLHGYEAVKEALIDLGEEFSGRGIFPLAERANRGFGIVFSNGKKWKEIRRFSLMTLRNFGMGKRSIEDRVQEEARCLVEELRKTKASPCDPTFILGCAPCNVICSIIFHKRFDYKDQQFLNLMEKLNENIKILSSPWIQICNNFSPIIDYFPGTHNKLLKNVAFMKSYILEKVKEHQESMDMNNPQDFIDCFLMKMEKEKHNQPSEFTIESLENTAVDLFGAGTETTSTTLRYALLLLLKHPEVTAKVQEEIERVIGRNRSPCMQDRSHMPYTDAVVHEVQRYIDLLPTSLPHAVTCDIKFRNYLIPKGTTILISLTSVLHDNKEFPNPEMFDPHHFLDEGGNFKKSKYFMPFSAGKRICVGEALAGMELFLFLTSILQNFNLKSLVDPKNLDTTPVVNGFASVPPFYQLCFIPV
Sequence of Nuclear receptor subfamily 1 group I member 3 (Homo sapiens) (Q14994 whole entry, looked up): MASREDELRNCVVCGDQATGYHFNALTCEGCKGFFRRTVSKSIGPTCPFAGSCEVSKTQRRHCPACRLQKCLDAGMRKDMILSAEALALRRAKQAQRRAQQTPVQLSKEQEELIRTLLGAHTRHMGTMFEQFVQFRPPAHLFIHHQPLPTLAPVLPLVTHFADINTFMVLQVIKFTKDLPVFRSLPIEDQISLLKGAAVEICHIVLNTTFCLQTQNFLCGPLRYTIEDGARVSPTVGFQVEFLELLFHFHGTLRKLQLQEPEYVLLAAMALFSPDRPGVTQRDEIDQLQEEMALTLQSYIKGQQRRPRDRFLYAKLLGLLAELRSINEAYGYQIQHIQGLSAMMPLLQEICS

NC(N)=NCc1cccc(I)c1
outcome [1]: inactive
Potency [2]: inactive
Potency [3]: inactive

OC1C(O)C(O)C(O)C(O)C1O (stereo not given)
outcome [4]: inactive
outcome [5]: inactive
Potency [2]: inactive
Potency [3]: inactive
outcome [6]: inactive
outcome [7]: inactive
outcome [8]: inactive
outcome [9]: inactive
outcome [10]: inactive
outcome [11]: inactive
max response [12]: 2.31%
outcome [13]: inactive
outcome [14]: inactive

O=C(O)CCC(=O)Nc1ccc(S(=O)(=O)Nc2nccs2)cc1
Potency [2]: inactive
Potency [3]: inactive

O=C(Oc1cccc2cccnc12)c1ccccc1
Potency [2]: inactive
Potency [3]: inactive

C=C[C@@]1(C)CC(=O)[C@]2(O)[C@@]3(C)[C@@H](O)CCC(C)(C)[C@@H]3[C@H](O)[C@H](OC(C)=O)[C@@]2(C)O1
Potency [2]: inactive

CCOC(=O)[C@H](CCc1ccccc1)N[C@@H](C)C(=O)N1[C@H](C(=O)O)C[C@H]2CCCC[C@@H]21
outcome [1]: inactive
Potency [2]: inactive
Potency [3]: inactive

COC(=O)C(c1ccccc1Cl)N1CCc2sccc2C1 (stereo not given)
Potency [2]: inactive
Potency [3]: inactive

CCCCCCCCCCC[C@@H](C[C@@H]1OC(=O)[C@H]1CCCCCC)OC(=O)[C@H](CC(C)C)NC=O
Potency [2]: inactive
Potency [3]: inactive

C#C[C@]1(O)CC[C@H]2[C@@H]3CCC4=Cc5oncc5C[C@]4(C)[C@H]3CC[C@@]21C
Potency [2]: inactive
Potency [3]: inactive

c1ccc(CC2=NCCN2)cc1
Potency [2]: inactive
Potency [3]: inactive

NS(=O)(=O)c1cc2c(cc1Cl)NC(CC1CCCC1)NS2(=O)=O (stereo not given)
Potency [2]: inactive

CN(C)CCC[C@@]1(c2ccc(F)cc2)OCc2cc(C#N)ccc21
Potency [2]: inactive

CCCCCCCCCCCCCCCC(=O)O
outcome [15]: inactive
outcome [16]: inactive
outcome [4]: inactive
outcome [5]: inactive
outcome [6]: inactive
outcome [7]: inactive
outcome [9]: inactive
outcome [10]: inactive
max response [12]: 2.55%
outcome [13]: inactive
outcome [14]: inactive

CCOc1cc(OCC)c(C(=O)CCC(=O)O)cc1OCC
Potency [2]: inactive
Potency [3]: inactive

O=C(NC1CCN(CCc2c[nH]c3ccccc23)CC1)c1ccccc1
Potency [2]: inactive
Potency [3]: inactive

CCc1oc2ccccc2c1C(=O)c1cc(I)c(O)c(I)c1
Potency [2]: inactive

CCOC(=O)Nc1ccc2c(c1)N(C(=O)CCN1CCOCC1)c1ccccc1S2
Potency [2]: inactive
Potency [3]: inactive

CCCN(CCc1cccs1)[C@H]1CCc2c(O)cccc2C1
Potency [2]: inactive
Potency [3]: inactive

CCOc1ccc(NC(C)=O)cc1
Potency [2]: inactive
Potency [3]: inactive

CCCCNc1ccc(C(=O)OCCOCCOCCOCCOCCOCCOCCOCCOCCOC)cc1
Potency [2]: inactive
Potency [3]: inactive

C#C[C@]1(O)CC[C@H]2[C@@H]3CCc4cc(OC)ccc4[C@H]3CC[C@@]21C
Potency [2]: inactive
Potency [3]: inactive

COc1cc([C@H]2Oc3cc([C@H]4Oc5cc(O)cc(O)c5C(=O)[C@@H]4O)ccc3O[C@@H]2CO)ccc1O
Potency [2]: inactive

C[C@@]12C(=O)OC(=O)[C@]1(C)C1CCC2O1
Potency [2]: inactive
Potency [3]: inactive

CCN(CC)CCOc1ccccc1C(=O)CCc1ccccc1
Potency [2]: inactive
Potency [3]: inactive

Cc1ccc(-c2ncc(Cl)cc2-c2ccc(S(C)(=O)=O)cc2)cn1
Potency [2]: inactive
Potency [3]: inactive

C#C[C@]1(O)CC[C@H]2[C@@H]3[C@H](C)CC4=C(CCC(=O)C4)[C@H]3CC[C@@]21C
Potency [2]: inactive
Potency [3]: inactive

CC(C)Nc1cccnc1N1CCN(C(=O)c2cc3cc(NS(C)(=O)=O)ccc3[nH]2)CC1
Potency [2]: inactive
Potency [3]: inactive

N/C(=N\N=C\c1ccc(Cl)cc1)N/N=C/c1ccc(Cl)cc1
Potency [2]: inactive
Potency [3]: inactive

O=C(O)CCNC(=O)c1ccccc1
Potency [2]: inactive
Potency [3]: inactive

Cn1c(=O)c2[nH]c(Br)nc2n(C)c1=O
Potency [2]: inactive
Potency [3]: inactive

CC(C)(C)NC[C@H](O)COc1nsnc1N1CCOCC1
outcome [1]: inactive
Potency [2]: inactive
Potency [3]: inactive

c1ccc(-c2nc[nH]c2-c2ccccc2)cc1
Potency [2]: inactive
Potency [3]: inactive

CCN1CCCC(OC(=O)C(c2ccccc2)c2ccccc2)C1 (stereo not given)
Potency [2]: inactive
Potency [3]: inactive

CN=C(N)NCCC[C@H](N)C(=O)O
outcome [1]: inactive
Potency [2]: inactive
Potency [3]: inactive

OC[C@H]1O[C@@H](Oc2ccc(O)cc2)[C@H](O)[C@@H](O)[C@@H]1O
Potency [2]: inactive
Potency [3]: inactive

CN(C)CCOC(c1ccc(Cl)cc1)c1ccccn1 (stereo not given)
Potency [2]: inactive
Potency [3]: inactive

CC(=O)Nc1ccc(CC(=O)O)cc1
Potency [2]: inactive
Potency [3]: inactive

NS(=O)(=O)Cc1noc2ccccc12
Potency [2]: inactive
Potency [3]: inactive

CCN1CCN(C(=O)N[C@@H](C(=O)N[C@@H]2C(=O)N3C(C(=O)O)=C(CSc4nnnn4C)CS[C@H]23)c2ccc(O)cc2)C(=O)C1=O
Potency [2]: 11.4 µM (active)
Potency [3]: inactive

CCc1ccc(C(=O)C(C)CN2CCCCC2)cc1 (stereo not given)
Potency [2]: inactive
Potency [3]: inactive

C/C=C/c1ccc(O)c(OC)c1
Potency [2]: inactive
Potency [3]: inactive

CC[C@H](c1ccc(O)cc1)[C@@H](CC)c1ccc(O)cc1
Potency [2]: inactive
Potency [3]: inactive

CNCCCCOc1ccccc1Cc1ccccc1
Potency [2]: inactive
Potency [3]: inactive
